Assay results published in PubChem BioAssay AID1159506 (National Center for Advancing Translational Sciences (NCATS), 2015).
The full ranking holds about 59,000 sequences; the median of the read-out is about -0.00055, and the lowest 2% start at about -2. Shown is part of a subset that was picked to be rich in the lowest values.

Test: Identification of proteins required for the processing of the EWS-FLI1 nascent transcript;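 further: robust z of luciferase light less the median z of siRNAs with the same seed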
Conditions: TC32 Ewing sarcoma NR0B1-luc vs CMV-luc (EWS-FLI1 target promoter against control promoter), 48 h; screened at 20 nM (by protocol)
Outline: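 Three siRNAs per gene, each in a separate well at 20 nM, were transfected into TC32 cells bearing either reporter construct. Luminescence was measured two days on, and per-gene comparison relied on seed-corrected Z values.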

Row | Sequence | seed-corrected z-score
1 | UUCUUCAUGCGCAGUGUGG against INF2 | 0.288
2 | UUAGAGCUACUGAACUGCC against DHX58 | 0.739
3 | AAAGCGAGUUUUCUCAUCC against COPA | -4.21
4 | UCAACACCCAGGUAGCGGA against DUSP26 | -2.05
5 | UCCGGGUUCAGCAUGUCCA against ESPN | -0.679
6 | AAUUCACAUGUUGUAAUCC against STRADBP1 | -0.053
7 | UAAGACUCAAAGUUCCCAG against LOC642502 | -0.393
8 | GUUGUAUUCGUCGUCGUCC against NKX6-2 | 0.127
9 | AACACUUACGCAGUUCUUG against MTCP1 | 0.193
10 | AUCCUCACCAUGGACAACG against CELA3A | -0.518
11 | UUAACAACUUUAGUCCUGC against EFHC1 | 0.0527
12 | UUCGAUUGAAAGAAGGCCU against MYOZ1 | -0.336
13 | UCAGUUUGUAGUCAGAGCC against AP3S2 | 0.309
14 | AAAUAGUUCUCAGUCAUUC against RBM38 | 0.473
15 | UAUGUUGUCACGCAGCACU against HIST1H4F | 1.31
16 | UAUGUUUCUCGUCUCAACA against DNM1P49 | -0.258
17 | UCUUCUUAGACCUUUCGGG against PRPF38A | -2.28
18 | UUGACUAUAAGUGCGUCUC against KMT2E | -2.36
19 | UAAGCAUAUAUUCCCGUAC against CDC7 | 0.52
20 | UUAGAUACAGGUAUGAACA against OR4C45 | 0.478
21 | UAGUUGAGAAGGUCGAAGU against SF3B5 | -2.5
22 | UUUCAGAUCAUACUCGCCG against VPS33B | 0.89
23 | UUCUGCAUCAUAAUUGUCG against ADPRHL1 | -0.679

Row | Sequence | seed-corrected z-score
24 | AAUGCAACCACAGCUAUCC against THNSL1 | 0.294
25 | AUUGAUAUAAGGAUCAACA against OR5K1 | 0.45
26 | AAUAAAAAUGACAGUUUCC against BTN2A2 | 0.474
27 | UAUCUGUGCAGUUAAGAUG against LOC401220 | -0.155
28 | UAUCUAAUUUUGGAAUCUC against VRK1 | -0.281
29 | AUAUCUUCGAAAGUAAAUC against RPF2P1 | 1.14
30 | UCUUAUCCAAGGGACCAGC against MED1 | -0.541
31 | UUUAGUGUCAGUUGAUUUG against CPXCR1 | 0.162
32 | UUGCUAUUCCUCCUGGUAG against IRF2BP2 | -0.0854
33 | AGAUGUUCCACACUCUGCC against C1orf95 | -3.59
34 | UGAAUAAUACCUAUAAUCC against OR4F6 | -0.573
35 | UUUCGUUCUUACGAGAUCC against PKHD1L1 | 1.16
36 | AGCCUUAGACGUGCAGUUG against RPL36AP31 | -2.33
37 | UUGGUUGCAAAGGAACUCC against NAB1 | -2.58
38 | UGAUGCACCAUCACAGUCU against SUSD6 | 0.212
39 | AAAGGUCCCAGAGUACAUG against SLC25A20 | 0.174
40 | UUAUACACGAGGAAGAUGU against TMEM169 | -0.406
41 | AAAUGUUCACCUGUCUUCU against RPS4Y1 | -0.188
42 | UACUGAAUCACUCCCUUGA against GALK1 | -0.0112
43 | UCCCAUUCCACUGCUACUG against RBMX | -2.45
44 | UAAGCUUUUAUUGUGAAUG against GRP | -2.97
45 | UUUACGAUAAUCAACCUUC against BCO1 | 0.641
46 | UUAUAAAUCCCUUUCACCG against CASP9 | -0.324

Row | Sequence | seed-corrected z-score
47 | AUCCGGUACACCAUGUGGU against CYTH2 | -0.326
48 | CACCAGGAUGGUUUGGUUG against BRICD5 | 1.06
49 | UAUUCGAGCGCAGUGCUGG against C10orf67 | -0.133
50 | ACACCUGUGACUAAGACCC against SDR39U1 | -0.296
51 | UACUGAUUGAGUGCCCUGC against FGGY | -5.78
52 | AGACAGAUGCGUUUGAUUC against PYDC2 | 0.835
53 | UCACUUAGCAGGCUCUCUG against DDIT4L | -0.677
54 | AAGCGGUUAACGAAAAGGC against SLC2A1 | 1.37
55 | UUUCUGCUUGUAUCUGCCC against C1QC | -2
56 | AAUGUACAAGUGGUCAUUC against MAGED2 | -2.83
57 | UUUCUUACACCAUGAGACG against INTS4 | -0.309
58 | UUUAUAGUUGGUUAGGUUC against EPB42 | -0.0918
59 | AAGUCUUCAAGAUCUAUUC against FGL2 | 0.334
60 | UUGGUGGUCAUUAAGGUUG against PQLC3 | -0.378
61 | UGGGUGUCCAUUCUCGAGC against PPP1R18 | 1.72
62 | AUAUCAUUUACUGACAUAG against DNAJB4 | -0.41
63 | UAUUGAUCUGCCGAGGAGC against CYFIP1 | -0.5
64 | UUCAUGUCCAGGAUAUCCC against OBFC1 | -0.538
65 | UUAGCUGCUCGGUAACUGG against EPB41 | -2.39
66 | AUAGUUAUCCUUUAAUAAC against SLC2A3 | -2.2
67 | UUUCCGUACAUUGUGGUCC against ATP13A5 | 0.276
68 | UGUAUUUGAAGACUUUCCC against ZNF485 | 0.182
69 | AUAUGCUUCACAGUUCUAG against MMP1 | -2.83

Row | Sequence | seed-corrected z-score
70 | UUUUCGUGAUGCUUGGUCC against NDEL1 | 1.78
71 | UAACUAGUUUUCUUGUCCC against CARD6 | 0.329
72 | UCUUGCUCUAGUGUCCUGG against DNAJC17 | -2.46
73 | UUCUUCAUUCCUGCUAGGC against EEF1B2P5 | -0.108
74 | AGACCUUAUACAGAGCUGC against CAPG | 0.432
75 | AAUGCUCCAAGACUGGAGG against PTCRA | -1.44
76 | UGAUGGUCACAAUCCUCUC against PCBP3 | -2.79
77 | UGUAAUACCUGAAUCGGUG against PRKRA | -0.234
78 | UAGAUUUUAAACAUCCUUG against FAS | 0.417
79 | UAAUAGACCACGGAGUCUU against TMEM130 | -3.42
80 | AAUCAUAACUGUCAUAUCC against DSPP | 0.304
81 | AAACUUCUUGGGUUUCUAC against ZBTB8OSP1 | 0.246
82 | UAUCAUUGCGUGUUGCUGC against BBOF1 | 0.0553
83 | UAUAGGUAAGGAUUUCUGC against KRTAP9-2 | -0.397
84 | UUCAUCAUCGAGGUCAUCC against DPF2 | -3.12
85 | AGAGAUCCCGUGUAUGACC against SLC30A2 | -0.311
86 | AUGCUUACAAGAUCUUGUC against USP44 | -0.0422
87 | UGAAUAAUGAAGUAUCCUG against AMPH | -0.174
88 | UGCUUUUGGAGUGCUAUGG against ANKLE1 | -2.74
89 | UCUGUAUCAAUGAUUAAAC against ICE2 | 0.6
90 | AAUCUUCUUGUCCUGACUC against PHPT1 | -0.987
91 | ACUAAUACUAAAUUCAACC against CSDE1 | 1.52
92 | UGCUUGUCUAAGCCUUUGG against RPS12P9 | -2.08

Row | Sequence | seed-corrected z-score
93 | UUUCAUCUCUCUUAGAUAC against AP3S1 | -0.346
94 | UCCUUGUACACGGCCAGCU against PCED1CP | 0.3
95 | UACUGAACACUGGAAAUUC against FGFBP2 | 1.53
96 | UUGGGUGUCAGCAGUACUG against PRRC2A | -2.05
97 | UUCCUUAAUGGUGUAUUCG against RIN3 | 0.651
98 | UAAGUGAUUGGAGGUAAAG against LOC727775 | 0.67
99 | UGGUUUAUCAGUUUCAAUG against ARCN1 | -4.37
100 | AUAGGGUUUUACAUGAGGC against MYLK | -0.272
101 | UGGGUCAUGUGCUCUAUCC against HDGFL1 | -0.0953
102 | UGCUUGCGAACAAACAGCC against SCD5 | 0.624
103 | AAAUGUGCUCAAACUGUCU against ARL14 | -0.125
104 | UUUGCAGCCUCGGUUAUAG against PWWP2B | 0.352
105 | AAGAGUAAUAGGCAAUUUC against SLC19A2 | -0.574
106 | UUCUAGAUAAUAACUCUCC against CCDC47 | 0.297
107 | UGAUAUAUAAGGCCCGGAC against RPL10A | -3.19
108 | UAAGUCCCAAUUCACUCUC against FAM134B | 2.19
109 | UUCGAUAUACCAGAACCGC against LPGAT1 | -1.1
110 | UCGCUUUCCUCCAGGGUAC against GNRH2 | -0.382
111 | UUAGUUCCAUGCCUUGCUC against ATP6V0A4 | -0.497
112 | UUCUGAUUCCCAAACAGUG against COMMD8 | -1.88
113 | AUACAUCCGAUUAAGAGGC against SERINC5 | -2.74
114 | UCUGGACACGGCUUAUUGC against C17orf58 | 0.125
115 | UUCCAGGAUACUUUAAUCC against PON1 | -0.178

Row | Sequence | seed-corrected z-score
116 | UCUGUUACUUCUGGUUUGC against BAAT | -0.229
117 | AACUCUUCUAUGUCGAAUG against ZNF551 | -0.267
118 | UAGUAGCAUAGUUCAGUGG against OR51T1 | 0.179
119 | AGCAGUAUAAAACAGGAGC against TIPARP | 0.177
120 | UAGGUCAUAACAGAAUGCU against FLNC | -0.156
121 | AUUCGAAUUAGGUAUUGGG against MAK16 | 0.538
122 | UGAGCAAGGUCUCCAAUCC against SH3RF3 | -0.33
123 | UGGUGUAACUUCAACAUCG against ATP13A4 | -2.09
124 | ACAACUAUGAUUUUAAGGC against ACSL1 | 0.252
125 | UGAGUUUCCACUUCCAGCC against UBQLN4 | -2.2
126 | UUGCGGGUGACAAUCUCCC against CROCC | 0.165
127 | UCUGGAUCGAGGAAGCGAG against GNLY | -2.28
128 | UUCGGUACACUCAUACGGC against ZNF300 | 0.363
129 | UACUUAUCUCUGUCUGUUU against UBE2D3 | -1.14
130 | UCAUAGGUCACAAAGGUGC against KIF9 | 0.0712
131 | AAACACGUAGGGCACAUUC against SNU13 | -5.96
132 | AACUCUAUCUUGUAAAGGC against ZKSCAN3 | 0.0258
133 | UUCGCAUUUGUAUUCGACC against GNB4 | 0.0257
